In PubChem BioAssay (NCI):
Where “and” joins values, the source holds several entries; their conditions need not be identical. Equal values may be shown once. Compounds without any hit were thinned out: in the full panel of roughly 83,000, 20% have a hit.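 48-hour exposure, single concentration, 96-well plates; percent growth endpoint where 0 means no net growth. Active: below 10.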 Calls of active or inactive are those of the source.

Legend:
Experiment in all cases: NCI-60 one-dose screen, 48 h (100 = growth as untreated, 0 = no growth, -100 = all killed)
[1] = tested on: HCT-15 colon
[2] = tested on: HT29 colon; details: 10 µM unless noted
[3] = tested on: SNB-75 CNS
[4] = tested on: SNB-19 CNS
[5] = tested on: U251 CNS; details: 10 µM unless noted
[6] = tested on: PC-3 prostate
[7] = tested on: SK-MEL-5 melanoma
[8] = tested on: UACC-62 melanoma
[9] = tested on: LOX IMVI melanoma
[10] = tested on: SK-MEL-28 melanoma
[11] = tested on: SK-MEL-2 melanoma
[12] = tested on: EKVX NSCLC
[13] = tested on: SN12C renal
[14] = tested on: UO-31 renal
[15] = tested on: TK-10 renal
[16] = tested on: ACHN renal
[17] = tested on: CAKI-1 renal
[18] = tested on: A498 renal
[19] = tested on: CCRF-CEM leukemia
[20] = tested on: MOLT-4 leukemia

Measured: growth

O=C1OCc2cccc3cccc1c23
inactive: [1]; 10 µM unless noted 94.6% | [2] 105% | [3]; 10 µM unless noted 85.2% | [4]; 10 µM unless noted 104% | [5] 106% | [6]; 10 µM unless noted 89.5% | [7]; 10 µM unless noted 101% | [8]; 10 µM unless noted 95.5% | [9]; 10 µM unless noted 103% | [10]; 10 µM unless noted 107% | [11]; 10 µM unless noted 123% | [12]; 10 µM unless noted 88.2% | [13]; 10 µM unless noted 101% | [14]; 10 µM unless noted 77% | [15]; 10 µM unless noted 101% | [16]; 10 µM unless noted 95.7% | [17]; 10 µM unless noted 102% | [18]; 10 µM unless noted 83.5% | [19]; 10 µM unless noted 94.5% | [20]; 10 µM unless noted 92.6%

O=C(O)c1ccc2c3c(ncnc13)-c1ccccc1C2=O
inactive: [1]; 10 µM unless noted 26.8% | [2] 59.2% | [3]; 10 µM unless noted 20.2% | [4]; 10 µM unless noted 38.1% | [5] 60.6% | [6]; 10 µM unless noted 55.5% | [8]; 10 µM unless noted 12.6% | [9]; 10 µM unless noted 21.5% | [10]; 10 µM unless noted 29.8% | [11]; 10 µM unless noted 88.4% | [12]; 10 µM unless noted 103% | [13]; 10 µM unless noted 48.7% | [14]; 10 µM unless noted 62.7% | [15]; 10 µM unless noted 120% | [16]; 10 µM unless noted 73.8% | [17]; 10 µM unless noted 111% | [19]; 10 µM unless noted 77.9% | [20]; 10 µM unless noted 96.3%
active: [7]; 10 µM unless noted -69.3% | [18]; 10 µM unless noted -2.38%

C[n+]1c(/C=C/c2ccc([N+](=O)[O-])cc2)ccc2ccccc21
inactive: [1]; 10 µM unless noted 98.6% | [2] 104% | [3]; 10 µM unless noted 92.5% | [4]; 10 µM unless noted 108% | [5] 99.6% | [6]; 10 µM unless noted 90% | [7]; 10 µM unless noted 97.9% | [8]; 10 µM unless noted 95.6% | [9]; 10 µM unless noted 92.3% | [10]; 10 µM unless noted 121% | [11]; 10 µM unless noted 103% | [12]; 10 µM unless noted 62.8% | [13]; 10 µM unless noted 102% | [14]; 10 µM unless noted 63.3% | [15]; 10 µM unless noted 112% | [16]; 10 µM unless noted 116% | [18]; 10 µM unless noted 92.4% | [19]; 10 µM unless noted 112% | [20]; 10 µM unless noted 90.7%

CN(C)C(=O)c1ccc(SC(=S)NCc2ccccc2)cc1
inactive: [1]; 10 µM 92.2% | [3]; 10 µM 110% | [5] 16.7% [100 µM] | [6]; 10 µM 97.1% | [6]; 100 µM 17.6% | [7]; 10 µM 102% | [8]; 10 µM 103% | [9]; 10 µM unless noted 87.5% | [10]; 10 µM 106% | [11]; 10 µM 114% | [12]; 10 µM unless noted 69.5% [100 µM] | [13]; 10 µM 103% | [14]; 10 µM 93.2% | [16]; 10 µM 103% | [17]; 10 µM 102% | [17]; 100 µM 11.2% | [18]; 10 µM 114% | [18]; 100 µM 96.1% | [20]; 10 µM 111%
active: [1]; 100 µM -35.1% | [3]; 100 µM 1.41% | [7]; 100 µM -53.1% | [8]; 100 µM 1.05% | [10]; 100 µM -34.8% | [11]; 100 µM 4.25% | [13]; 100 µM -15.4% | [14]; 100 µM -67.4% | [15]; 10 µM unless noted -4.78% [100 µM] | [16]; 100 µM -56.9% | [19]; 10 µM unless noted 0.435% [100 µM] | [20]; 100 µM 3.1%

O=C(O)c1c(Cl)c(Cl)c(Cl)c(Cl)c1-c1c2cc(I)c(=O)c(I)c-2oc2c(I)c(O)c(I)cc12
inactive: [1]; 10 µM 101% and 107% and 90.1% | [1]; 100 µM 22.9% | [4]; 10 µM 100% and 98.4% and 97.9% | [5] 98.5% and 95.3% and 97.7% | [6]; 10 µM 116% and 82.8% and 34% | [7]; 10 µM 107% and 110% and 96.1% | [7]; 100 µM 22.1% | [8]; 10 µM 98.8% and 107% and 96.1% | [9]; 10 µM 98.6% and 92% and 87.7% | [10]; 10 µM 105% and 327% and 108% | [11]; 10 µM 110% and 108% and 73.8% | [12]; 10 µM 98.6% and 98.8% and 91.3% | [13]; 10 µM 99.1% and 95.2% and 98.3% | [14]; 10 µM 102% and 72.9% and 84% | [14]; 100 µM 49.8% | [15]; 10 µM 108% and 116% and 84.5% | [15]; 100 µM 36.6% | [16]; 10 µM 100% and 98.7% and 89.6% | [17]; 10 µM 107% and 102% and 90% | [17]; 100 µM 42.9% | [18]; 10 µM 300% and 106% | [18]; 100 µM 37.1% | [19]; 10 µM 104% and 101% and 51.4% | [20]; 10 µM 110% and 106% and 91.4%
active: [4]; 100 µM -47.9% | [6]; 100 µM -7.17% | [8]; 100 µM -41.3% | [9]; 100 µM -76.1% | [10]; 100 µM -55.7% | [11]; 100 µM -40.2% | [12]; 100 µM -19.9% | [13]; 100 µM 2.38% | [16]; 100 µM -80.7% | [19]; 100 µM -30.2% | [20]; 100 µM -50.2%
